Results: PubChem BioAssay (NCATS)
Inconclusive results are not listed. Where a call stands in place of a potency, no number is given. Active and inactive are the calls of the source. Unless noted, calls come from the whole dose curve; as a rule, active = well fitted curve in the direction sought with a large enough effect; inconclusive = small, poorly fitted or top-dose-only effect, or another doubt; inactive = no such curve, though single readings can be large; an effect the other way counts as inactive or inconclusive.

Tests used:
[1] = Cell Viability - Jurkat (AID 426;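 active = dose-dependent loss of cell ATP signal giving a full or clear fitted curve, ranked by lower potency value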;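 note: potency is the fitted concentration of half-maximal effect; cells exposed to compound for 40 hours at 37 °C before ATP read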); settings: qHTS
Procedure, shortened: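 Cytotoxicity taken as drop in cellular ATP (CellTiter-Glo luminescence, 20 min room temperature) after 40 hr, 37C treatment of 5000 Jurkat Clone E6-1 cells per well; concentration-response fitted with Hill equation for AC50.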

[2] = Cell Viability - Hek293 (AID 427;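 active = compounds whose dose-response curve shows a full or clear partial loss of cell viability, called from curve shape rather than a numeric limit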;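 note: potency is the fitted concentration of half-maximal effect; cells exposed to compound for 40 hours at 37 °C before reading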); settings: qHTS
Procedure, shortened: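 Luminescent ATP read-out (CellTiter-Glo, 20 min RT) after 40 hr compound exposure at 37 °C in complete medium. Signal normalized to DMSO (basal) and 100 uM tamoxifen (100% inhibition); concentration-response fitted with the standard Hill equation to give AC50.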

[3] = Cell Viability - SK-N-SH (AID 435; calls by dose curve;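 note: potency is the fitted concentration of half-maximal effect; compound exposure lasted 40 h at 37 °C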); settings: SK-N-SH neuroblastoma cell viability qHTS
Procedure, shortened: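 CellTiter-Glo ATP luminescence, 20 min RT read; cells pre-plated 5 hr, compound 40 hr at 37 °C, 1500 cells/well, complete medium. Normalized DMSO = 0, 100 uM tamoxifen = 100% inhibition; Hill-fit AC50.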

[4] = Cell Viability - SH-SY5Y (AID 544); settings: SH-SY5Y neuroblastoma cell viability; viability change, negative = cytotoxic: at 92.2 µM (top of the series);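 note: cells exposed to compound for 40 hours; nearly all actives have a fitted effect of over 55% in size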
Procedure, shortened: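 Cytotoxicity measured via ATP-dependent luciferase luminescence (CellTiter-Glo) following 40 h, 37 °C exposure of 1500 SH-SY5Y cells per well. Concentration-response data were fitted with the standard Hill equation to give AC50.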

[5] = target: Cytochrome P450 3A4 (Homo sapiens) (UniProt P08684); experiment: qHTS Assay for Inhibitors and Substrates of Cytochrome P450 3A4 (AID 884); settings: recombinant CYP3A4, Luciferin-PPXE luminescence; series mostly up to 57.1 µM; note: nearly all actives have a fitted effect of over 50% in size
Procedure, shortened: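 Luminescent readout of luciferin produced by CYP3A4 (20 nM) dealkylation of Luciferin-PPXE, 25 uM (its KM). NADPH-driven reaction ran 60 min at RT after 10 min compound preincubation; data scaled to 57 uM ketoconazole as 100% inhibition.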

[6] = MultiTox-Fluor Cytotoxicity Assay - LYMP1-002 - Dead Cells (AID 960); settings: LYMP1-002 lymphoblastoid cells, dead-cell protease fluorescence; series mostly up to 46.1 µM; note: nearly all actives have a fitted effect of over 60% in size
Procedure, shortened: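 Dead-cell fluorescence (Ex/Em 485/520) after 16 h compound exposure at 37 C of LYMP1-002 lymphoblastoid cells in complete medium; AC50 by Hill equation, with data scaled between DMSO and 15 uM tetraoctylammonium bromide.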

[7] = Cell Viability - LYMP2-015 (AID 971); settings: LYMP2-015 lymphoblastoid cell viability; series mostly up to 92.2 µM; note: nearly all actives have a fitted effect of over 55% in size
Procedure, shortened: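 Cytotoxicity readout: decrease in intracellular ATP (CellTiter-Glo luminescence) in 2500 LYMP2-015 lymphoblastoid cells/well after 24 h compound exposure at 37 C. Concentration-response data fitted with the standard Hill equation to give AC50.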

[8] = Cell Viability - LYMP2-010 (AID 981); settings: LYMP2-010 lymphoblastoid cell viability, qHTS; series mostly up to 92.2 µM;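 note: cells exposed to compound for 24 hours at 37 °C; nearly all actives have a fitted effect of over 55% in size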
Procedure, shortened: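 CellTiter-Glo ATP luminescence measured cytotoxicity after 24 h compound exposure at 37 C. LYMP2-010 cells were seeded at 2500/well, with tetraoctylammonium bromide as control; concentration-response curves gave AC50 values by the Hill equation.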

[9] = target: Glucocorticoid receptor (Homo sapiens) (UniProt P04150); experiment: qHTS assay for small molecule agonists of glucocorticoid receptor signaling (AID 588532; active = well fitted curve in the direction sought with a large enough effect in the signal ratio, with a control signal flat; the % refers to the signal ratio); settings: HeLa MMTV-bla, beta-lactamase ratio, agonist, 18 h; stronger effect = higher value; percent of dexamethasone control, DMSO zero
Procedure, shortened: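 Stimulation of a glucocorticoid response element-driven beta-lactamase gene was measured in HeLa cells. Responses were scaled between DMSO basal and 0.1 uM dexamethasone, then fitted for half-maximal stimulation.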

[10] = target: Vitamin D3 receptor (Homo sapiens) (UniProt P11473); experiment: qHTS assay for small molecule agonists of vitamin D receptor signaling (AID 588543; calls by dose curve); settings: HEK293T VDR-UAS-bla, beta-lactamase ratio, 16 h; series mostly up to 76.8 µM
Procedure, shortened: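 β-lactamase reporter, VDR-UAS-bla HEK293T, agonist mode. Cells plated 5 h at 37 °C, compound titration 16 h at 37 °C, CCF4 dye 2 h RT, ratio 460/530 nm. Hill fit → EC50, efficacy vs 50 nM 1α,25-(OH)2D3.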

[11] = qHTS assay for small molecule agonists of retinoid X receptor alpha signaling (AID 588544); settings: HEK293T RXRa-UAS-bla, beta-lactamase reporter, 18 h; 530 nm emission
[12] = target: Thyroid hormone receptor beta (Homo sapiens) (UniProt P10828); experiment: qHTS assay for small molecule agonists of thyroid hormone receptor beta signaling (AID 588545; calls by dose curve); settings: TR-UAS-bla GripTite HEK 293, beta-lactamase ratio, agonist mode, 18 h; series mostly up to 76.7 µM
Procedure, shortened: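 TR-UAS-bla-GripTite HEK 293 cells in medium with 2% charcoal/dextran FBS, 0.1 mM NEAA and 1 mM sodium pyruvate were treated with titrated compounds for 18 hrs at 37 C. Beta-lactamase reporter was read with CCF4 dye (ex 405, em 460/530 nm); EC50 from Hill fits.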

[13] = target: Voltage-gated inwardly rectifying potassium channel KCNH2 (Homo sapiens) (UniProt Q12809); experiment: qHTS Assay for Small Molecule Inhibitors of the Human hERG Channel Activity (AID 588834); settings: U2OS BacMam hERG, FluxOR thallium flux fluorescence; series mostly up to 92.2 µM;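 note: top concentration of the series differs between compounds; lower thallium flux fluorescence means stronger hERG block; nearly all actives have a fitted effect of over 50% in size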
Procedure, shortened: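 Thallium-flux (FluxOR) read-out on FDSS: fluorescence read 10 s before and 2 min after stimulation buffer. hERG-BacMam-transduced U2OS cells, compound exposure about 10 min. AC50 by standard Hill equation.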

[14] = qHTS assay for small molecule activators of the p53 signaling pathway (AID 651743; active = well fitted activation curve with a large enough effect in the signal ratio, not every such curve was filed as active; the % refers to the signal ratio); settings: HCT-116 p53RE-bla, beta-lactamase FRET ratio, 16 h; activation: stronger effect = higher value
Procedure, shortened: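 Agonist-mode quantitative HTS in HCT-116 cells carrying a p53-response-element beta-lactamase reporter; 16 h compound treatment at 37 C, then FRET substrate loading for 2 h at room temperature and fluorescence read.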

[15] = qHTS assay for small molecule activators of the nuclear factor-kappa B (NF-kB) signaling pathway (AID 651749; active = well fitted activation curve with a large enough effect in the signal ratio; the % refers to the signal ratio); settings: NF-kB-bla ME-180 cells, beta-lactamase FRET ratio, 16 h; stronger effect = higher value
Procedure, shortened: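 Human ME-180 cervical cells with an NF-kB-bla construct; compounds added via 23 nL pin transfer, DMSO as vehicle; incubation 16 hr. Reporter activity measured by FRET disruption.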

[16] = qHTS assay for small molecule disruptors of the mitochondrial membrane potential - 1 hr assay (AID 651754; calls by dose curve; note: nearly all actives have a fitted effect of over 35% in size); settings: series mostly up to 92.2 µM
Procedure, shortened: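 Mitochondrial potential in living HepG2 cells after 1 hr compound treatment at 37C was read with Mito-MPS dye added for a further 30 min. Red aggregate and green monomer fluorescence were measured; loss of potential leaves dye as cytoplasmic monomers.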

[17] = qHTS assay for small molecule agonists of the antioxidant response element (ARE) signaling pathway measured by Nrf2-dependant transcriptional activity (AID 720636; active = well fitted curve in the direction sought with a large enough effect in the repeat runs; an effect the other way counts as inactive or inconclusive); settings: ARE-luc HepG2, Nrf2 luciferase reporter, 16 h; series mostly up to 92.4 µM
Procedure, shortened: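 Quantitative HTS format in HepG2 cells stably expressing an ARE-luciferase reporter; 16 hr compound treatment at 37 C, luciferase signal detected with ONE-Glo.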

[18] = qHTS assay for small molecule antagonists of the retinoid-related orphan receptor gamma (ROR-gamma) signaling pathway - cell viability counter screen (AID 720652; active = well fitted curve in the direction sought with a large enough effect in the repeat runs; an effect the other way counts as inactive or inconclusive;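 note: CHO reporter cells with doxycycline-induced ROR-gamma expression; compound exposure lasted 16 hr before ATP read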); settings: RORgamma reporter cell line viability counter screen; series mostly up to 92.2 µM
Procedure, shortened: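 Cytotoxicity counter screen: intracellular ATP (CellTiter-Glo luminescence) measured in the doxycycline-induced CHO RORE-luciferase reporter line after 16 hr compound exposure at 37 C, 5% CO2.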

[19] = qHTS assay for small molecule activators of the human pregnane X receptor (PXR) signaling pathway (AID 720659; call rule not given here); settings: DPX-2 HepG2 CYP3A4-luciferase, 24 h; series mostly up to 92.3 µM
[20] = target: Nuclear receptor ROR-gamma (Homo sapiens) (UniProt P51449); experiment: qHTS assay for small molecule antagonists of the retinoid-related orphan receptor gamma (ROR-gamma) signaling pathway (AID 651802); settings: ROR-gamma antagonist cell reporter assay; series mostly up to 92.2 µM;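 note: CHO cells with doxycycline-induced ROR-gamma expression; luciferase reporter luminescence driven by ROR response element; nearly all actives have a fitted effect of over 60% in size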
Procedure, shortened: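 Luminescence (One-Glo, 30 min RT) measured 16 h after compound addition and doxycycline induction at 37C. Reporter: RORE-luciferase under TET-inducible ROR-gamma in CHO cells.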

Chain of Glucocorticoid receptor (Homo sapiens) (P04150 whole entry, looked up): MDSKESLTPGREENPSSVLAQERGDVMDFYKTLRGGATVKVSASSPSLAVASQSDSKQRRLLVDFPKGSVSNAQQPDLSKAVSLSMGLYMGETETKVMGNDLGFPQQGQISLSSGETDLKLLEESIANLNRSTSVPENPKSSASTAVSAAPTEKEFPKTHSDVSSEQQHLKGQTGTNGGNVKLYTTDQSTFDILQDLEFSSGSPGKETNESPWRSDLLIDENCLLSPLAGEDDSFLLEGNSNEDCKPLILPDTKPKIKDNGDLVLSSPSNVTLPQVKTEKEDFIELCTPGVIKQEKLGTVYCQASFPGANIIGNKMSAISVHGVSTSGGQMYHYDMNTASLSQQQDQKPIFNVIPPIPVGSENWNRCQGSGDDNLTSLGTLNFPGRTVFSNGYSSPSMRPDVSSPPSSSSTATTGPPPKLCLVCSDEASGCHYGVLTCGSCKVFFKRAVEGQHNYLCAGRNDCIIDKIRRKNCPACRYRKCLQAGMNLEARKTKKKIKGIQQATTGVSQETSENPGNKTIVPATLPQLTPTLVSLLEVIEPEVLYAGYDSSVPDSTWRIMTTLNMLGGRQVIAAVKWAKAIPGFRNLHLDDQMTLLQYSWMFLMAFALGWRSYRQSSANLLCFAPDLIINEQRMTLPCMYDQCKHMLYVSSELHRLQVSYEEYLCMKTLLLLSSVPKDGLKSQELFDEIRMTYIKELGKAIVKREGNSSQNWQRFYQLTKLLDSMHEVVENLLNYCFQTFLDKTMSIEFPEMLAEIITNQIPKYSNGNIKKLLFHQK
Chain of Voltage-gated inwardly rectifying potassium channel KCNH2 (Homo sapiens) (Q12809 whole entry, looked up): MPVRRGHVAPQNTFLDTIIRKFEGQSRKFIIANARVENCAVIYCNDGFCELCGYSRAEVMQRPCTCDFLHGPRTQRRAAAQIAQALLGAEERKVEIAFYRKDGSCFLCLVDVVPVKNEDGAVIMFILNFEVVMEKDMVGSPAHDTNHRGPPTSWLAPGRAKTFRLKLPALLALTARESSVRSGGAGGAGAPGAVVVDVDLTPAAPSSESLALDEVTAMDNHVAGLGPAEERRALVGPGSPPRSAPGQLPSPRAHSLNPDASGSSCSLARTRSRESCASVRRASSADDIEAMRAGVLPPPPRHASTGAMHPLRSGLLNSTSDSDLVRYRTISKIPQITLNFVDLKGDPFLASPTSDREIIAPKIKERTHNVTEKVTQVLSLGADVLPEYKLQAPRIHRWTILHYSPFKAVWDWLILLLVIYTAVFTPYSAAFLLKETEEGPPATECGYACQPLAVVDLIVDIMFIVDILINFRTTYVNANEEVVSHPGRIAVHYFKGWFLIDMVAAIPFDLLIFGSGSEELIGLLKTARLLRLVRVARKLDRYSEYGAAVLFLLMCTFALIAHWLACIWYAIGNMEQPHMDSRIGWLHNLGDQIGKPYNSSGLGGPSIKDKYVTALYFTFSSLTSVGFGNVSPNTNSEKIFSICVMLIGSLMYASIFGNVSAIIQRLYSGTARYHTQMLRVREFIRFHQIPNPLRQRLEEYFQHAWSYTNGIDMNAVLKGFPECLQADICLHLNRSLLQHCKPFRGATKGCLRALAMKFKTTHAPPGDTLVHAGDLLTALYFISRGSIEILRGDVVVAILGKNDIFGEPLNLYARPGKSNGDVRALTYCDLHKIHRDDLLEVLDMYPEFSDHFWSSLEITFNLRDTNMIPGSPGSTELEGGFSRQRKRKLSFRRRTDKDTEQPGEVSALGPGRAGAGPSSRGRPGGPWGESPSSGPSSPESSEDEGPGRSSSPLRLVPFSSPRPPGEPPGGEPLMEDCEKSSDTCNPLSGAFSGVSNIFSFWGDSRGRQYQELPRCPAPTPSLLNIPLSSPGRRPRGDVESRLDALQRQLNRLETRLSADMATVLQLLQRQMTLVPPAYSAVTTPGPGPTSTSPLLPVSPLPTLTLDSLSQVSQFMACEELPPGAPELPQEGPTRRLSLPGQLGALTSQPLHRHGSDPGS
Chain of Vitamin D3 receptor (Homo sapiens) (P11473 whole entry, looked up): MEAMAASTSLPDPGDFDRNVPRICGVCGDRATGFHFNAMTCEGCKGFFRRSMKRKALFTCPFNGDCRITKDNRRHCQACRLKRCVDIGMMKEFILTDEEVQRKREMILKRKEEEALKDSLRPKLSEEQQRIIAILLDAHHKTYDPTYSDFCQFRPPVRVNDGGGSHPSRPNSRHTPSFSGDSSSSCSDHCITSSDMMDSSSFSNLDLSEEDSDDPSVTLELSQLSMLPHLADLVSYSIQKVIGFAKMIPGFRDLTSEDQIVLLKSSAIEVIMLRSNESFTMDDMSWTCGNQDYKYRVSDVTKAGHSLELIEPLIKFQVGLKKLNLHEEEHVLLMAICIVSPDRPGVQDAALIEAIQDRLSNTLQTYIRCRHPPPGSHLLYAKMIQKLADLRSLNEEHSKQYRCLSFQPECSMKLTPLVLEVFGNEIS
Chain of Cytochrome P450 3A4 (Homo sapiens) (P08684 whole entry, looked up): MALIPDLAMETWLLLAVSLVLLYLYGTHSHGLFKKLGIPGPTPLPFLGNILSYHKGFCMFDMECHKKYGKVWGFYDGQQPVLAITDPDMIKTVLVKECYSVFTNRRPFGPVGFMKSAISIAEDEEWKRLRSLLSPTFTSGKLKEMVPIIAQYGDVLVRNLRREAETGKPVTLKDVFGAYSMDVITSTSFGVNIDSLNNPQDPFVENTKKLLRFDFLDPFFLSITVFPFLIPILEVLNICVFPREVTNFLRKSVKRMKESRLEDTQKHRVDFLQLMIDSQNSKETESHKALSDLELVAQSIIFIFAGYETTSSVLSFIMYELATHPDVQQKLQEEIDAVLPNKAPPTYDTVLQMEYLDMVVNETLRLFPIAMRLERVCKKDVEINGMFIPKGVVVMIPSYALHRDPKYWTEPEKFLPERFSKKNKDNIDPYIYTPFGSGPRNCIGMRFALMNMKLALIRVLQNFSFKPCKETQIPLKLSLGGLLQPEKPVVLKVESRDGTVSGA
Chain of Thyroid hormone receptor beta (Homo sapiens) (P10828 whole entry, looked up): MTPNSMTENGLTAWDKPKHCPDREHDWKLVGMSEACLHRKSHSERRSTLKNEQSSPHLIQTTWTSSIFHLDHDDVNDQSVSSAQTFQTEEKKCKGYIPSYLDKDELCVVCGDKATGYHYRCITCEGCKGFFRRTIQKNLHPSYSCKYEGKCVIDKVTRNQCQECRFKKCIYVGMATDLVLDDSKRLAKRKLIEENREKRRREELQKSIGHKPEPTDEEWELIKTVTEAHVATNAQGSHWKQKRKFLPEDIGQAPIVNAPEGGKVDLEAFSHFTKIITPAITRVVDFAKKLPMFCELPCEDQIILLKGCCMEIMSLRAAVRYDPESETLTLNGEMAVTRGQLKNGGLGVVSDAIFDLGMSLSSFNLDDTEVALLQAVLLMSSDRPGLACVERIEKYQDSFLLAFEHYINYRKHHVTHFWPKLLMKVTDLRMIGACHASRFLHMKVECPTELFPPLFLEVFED
Chain of Nuclear receptor ROR-gamma (Homo sapiens) (P51449 whole entry, looked up): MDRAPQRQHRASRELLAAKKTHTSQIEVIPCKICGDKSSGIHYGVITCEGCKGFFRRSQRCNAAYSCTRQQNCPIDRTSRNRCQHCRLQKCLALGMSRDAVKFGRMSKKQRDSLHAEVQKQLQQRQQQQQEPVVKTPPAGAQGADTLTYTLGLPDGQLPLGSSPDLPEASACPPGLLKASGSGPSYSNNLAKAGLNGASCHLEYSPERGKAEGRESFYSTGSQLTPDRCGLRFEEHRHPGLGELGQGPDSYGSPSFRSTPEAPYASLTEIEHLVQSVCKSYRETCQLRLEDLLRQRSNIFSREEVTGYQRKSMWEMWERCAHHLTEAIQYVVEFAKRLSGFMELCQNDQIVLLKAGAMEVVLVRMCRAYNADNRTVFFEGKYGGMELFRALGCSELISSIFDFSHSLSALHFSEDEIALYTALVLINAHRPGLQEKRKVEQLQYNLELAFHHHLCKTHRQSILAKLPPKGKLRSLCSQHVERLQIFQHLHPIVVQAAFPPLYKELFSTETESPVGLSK

Row | SMILES | Potency [1] | Potency [2] | Potency [3] | Potency [4] | Potency [5] | Potency [6] | Potency [7] | Potency [8] | activation [9] | Potency [10] | max response [11] [%] | Potency [12] | Potency [13] | activation [14] | activation [15] | Potency [16] | Potency [17] | Potency [18] | outcome [19] | Potency [20]
1 | c1c[nH]cn1 | > 92 µM (inactive) | > 92 µM (inactive) | > 92 µM (inactive) | inactive | inactive | inactive | inactive | inactive | -7.19% (inactive) | inactive | 1.75 | inactive | inactive | -1.43% (inactive) | 0.0227% (inactive) | inactive | inactive | inactive | inactive | –
2 | Cc1ccc2ccc3cccc4ccc1c2c34 | > 92 µM (inactive) | > 92 µM (inactive) | > 92 µM (inactive) | inactive | – | – | inactive | inactive | -3.78% (inactive) | – | -15.6 | inactive | – | – | -0.92% (inactive) | – | – | – | inactive | –
3 | c1ccc(SCCSc2ccccc2)cc1 | > 92 µM (inactive) | > 92 µM (inactive) | > 92 µM (inactive) | inactive | inactive | inactive | inactive | inactive | – | inactive | -9.01 | inactive | – | -1.09% (inactive) | -4.5% (inactive) | – | – | inactive | – | inactive
4 | O=[N+]([O-])c1cccc(I)c1 | > 92 µM (inactive) | > 92 µM (inactive) | > 92 µM (inactive) | inactive | inactive | inactive | inactive | inactive | -12.6% (inactive) | inactive | -0.727 | inactive | inactive | -3.48% (inactive) | -0.0255% (inactive) | inactive | inactive | inactive | inactive | inactive
5 | c1ccc(COCc2ccccc2)cc1 | > 92 µM (inactive) | > 92 µM (inactive) | > 92 µM (inactive) | inactive | inactive | inactive | inactive | inactive | – | inactive | -5.39 | inactive | inactive | -1.51% (inactive) | 0.253% (inactive) | inactive | inactive | inactive | – | inactive
6 | c1ccc2ncccc2c1 | > 92 µM (inactive) | > 92 µM (inactive) | > 92 µM (inactive) | inactive | – | inactive | inactive | inactive | -12.1% (inactive) | – | 5.03 | inactive | inactive | -4.75% (inactive) | – | inactive | inactive | inactive | inactive | inactive
